Screening data deposited in PubChem by National Center for Advancing Translational Sciences (NCATS).
The list is not random: actives were taken first. Their share in the collection is about 0.036%.
LMNA splice mod – qHTS Assay for Modulators of Lamin A Splicing; HeLa LMNA splicing GFP/RFP minigene ratio, 48 h; Potency, µM (doses to about 46.1 µM), for inactives: top-dose ratio change, negative = inhibition, most hits filed as inhibitors; 0.01% of 200,000 active; AID 1487, 2009; active = well fitted inhibition curve with a large enough effect in the signal ratio, with a control signal flat, not every such curve was filed as active; inconclusive = small, poorly fitted or top-dose-only effect, or effect the other way, or a change in a side signal; the % refers to the signal ratio; note: potency is the fitted concentration of half-maximal effect; % is set by controls: 0 for no effect and ±100 for the full control effect
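S3 HeLa cells stably expressing lamin A-EGFP splicing minigene plus DsRed2, 600 cells/well, 48 h compound exposure at 37C. Laser-scanning cytometry; analysed as GFP (500-530 nm)/RFP (575-640 nm) total intensity ratio; 0.5% DMSO vehicle.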
CBFb-RUNX1 inh – qHTS Assay for Compounds Blocking the Interaction Between CBF-beta and RUNX1 for the Treatment of Acute Myeloid Leukemia; Runt-related transcription factor 1 (Homo sapiens) + Core-binding factor subunit beta …; AlphaScreen CBFb-His/RUNX1-biotin binding, biochemical; Potency, µM (doses to about 59.8 µM), without a hit: top-dose activity, negative = inhibition, most hits filed as inhibitors; 230,000 tested, under 10 active; note: % of control where 0% means no effect
Target sequence (Q01196 whole entry, looked up): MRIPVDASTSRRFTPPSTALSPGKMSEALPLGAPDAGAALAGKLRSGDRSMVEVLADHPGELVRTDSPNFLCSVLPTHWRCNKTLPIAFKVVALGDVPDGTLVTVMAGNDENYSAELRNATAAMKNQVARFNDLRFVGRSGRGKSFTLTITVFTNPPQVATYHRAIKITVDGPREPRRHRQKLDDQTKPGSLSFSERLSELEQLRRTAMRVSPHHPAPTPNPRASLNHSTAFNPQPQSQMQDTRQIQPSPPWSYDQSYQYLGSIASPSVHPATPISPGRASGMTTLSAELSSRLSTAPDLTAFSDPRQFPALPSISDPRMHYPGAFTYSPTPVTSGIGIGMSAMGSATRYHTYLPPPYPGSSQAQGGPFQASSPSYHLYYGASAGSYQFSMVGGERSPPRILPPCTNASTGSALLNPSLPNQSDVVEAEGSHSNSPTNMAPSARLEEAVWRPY
Target sequence (Q13951 whole entry, looked up): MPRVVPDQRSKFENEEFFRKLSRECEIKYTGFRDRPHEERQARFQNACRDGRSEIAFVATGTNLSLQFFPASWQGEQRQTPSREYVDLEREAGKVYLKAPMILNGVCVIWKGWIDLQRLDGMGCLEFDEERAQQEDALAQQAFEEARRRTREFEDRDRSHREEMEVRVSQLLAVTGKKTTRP
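Interaction loss through any mechanism counts as activity. Pre-formed complex of His-CBF-beta and biotin-RUNX1 (30 nM apiece) is incubated with compound 15 min, then with 50 ng nickel and 50 ng streptavidin beads for 90 min before AlphaScreen detection.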
MBNL1 CUG block – qHTS Assay for Inhibitors of MBNL1-poly(CUG) RNA binding; Muscleblind-like protein 1 (Homo sapiens), Q9NR56; TR-FRET MBNL1-His/biotin-(CUG)12 binding, 665/545 ratio; Potency, µM (top dose mostly 57.5 µM), inactives show at the highest dose activity change, negative = inhibition, actives largely listed as inhibitors; 0.036% of 280,000 active; active = well fitted inhibition curve with a large enough effect in the signal ratio, with a control signal flat, not every such curve was filed as active; inconclusive = small, poorly fitted or top-dose-only effect, or effect the other way, or a change in a side signal; inactive = no such curve, though single readings can be large or run the other way; the % refers to the signal ratio; note: potency is the fitted concentration of half-maximal effect; % is set by controls: 0 for no effect and ±100 for the full control effect
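TR-FRET between His-tagged MBNL1 and biotin-(CUG)12 RNA, detected with Tb anti-His antibody (0.055 ng/ul) and streptavidin-XL665 (5 nM), 60 min at room temperature. Compounds titrated 92 nM to 58 uM; 665/545 nm ratio normalized to buffer and complex controls.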
MBNL1 TRFRET – qHTS Assay for Inhibitors of MBNL1-poly(CUG) RNA binding: Initial hit validation from the primary screen | shares compounds with MBNL1 CUG block | TR-FRET MBNL1-His / biotin-(CUG)12 binding, 60 min | Potency, µM (series often up to 57.6 µM), for the others: at the highest dose activity change, negative = inhibition, most hits filed as inhibitors | 50% of 140 active | AID 493199, 2011
MBNL1-CUG Alpha – qHTS Assay for Inhibitors of MBNL1-poly(CUG) RNA binding: Initial hit validation in AlphaScreen assay for MBNL1-(CUG)12 binding | Potency, µM (doses to about 57.7 µM), without a hit: top-dose activity, negative = inhibition, actives largely listed as inhibitors | AID 493205, 2011 | shares compounds with MBNL1 CUG block | 30% of 140 active | AlphaScreen MBNL1-His / biotin-(CUG)12 binding
Menin-MLL HTRF – qHTS Assay for Inhibitors of MBNL1-poly(CUG) RNA binding: Counterscreen HTRF assay | His-Menin/biotin-MLL peptide TR-FRET counterscreen | Potency, µM (highest dose often 57.6 µM), for the others: top-dose activity, negative = inhibition, hits mostly inhibitors | shares compounds with MBNL1 CUG block | AID 651843, 2012 | 20% of 120 active
Numbers without * were called inactive; ? = inconclusive; · = no result given; [ ] = dose if it differs, or a comment. Unless noted, calls come from the whole dose curve; as a rule, active = well fitted curve in the direction sought with a large enough effect; inconclusive = small, poorly fitted or top-dose-only effect, or another doubt; inactive = no such curve, though single readings can be large; an effect the other way counts as inactive or inconclusive.

SMILES	LMNA splice mod	CBFb-RUNX1 inh	MBNL1 CUG block	MBNL1 TRFRET	MBNL1-CUG Alpha	others
Cc1ccsc1C(=O)C1CCCN(Cc2cccc(-n3cccn3)c2)C1 (stereo not given)	·	5.3%	2.6%	·	·
Cc1ccc(/C=C/C(=O)C2C(=O)c3ccccc3C2=O)cc1	?	-4.1%	0.7%	·	·
CC(C)CON=O	·	-5.3%[21.7 µM]	·	·	·
N#CSCSC#N	·	4.5%[21.7 µM]	·	·	·
O=C1/C(=C\c2ccccc2)C[C@@]2(O)[C@H]3Cc4ccc(O)c5c4[C@@]2(CCN3CC2CC2)[C@H]1O5	·	16.5%	·	·	·
C=CC=O	·	-6.7%[21.7 µM]	·	·	·
COc1ccc2nc(NC(=O)CCc3nc(C4=CCN(C)CC4)no3)sc2c1	-9.8%	-7.1%	20µM*	?	16.3µM*	Menin-MLL HTRF=?
O=C(O)CCCC[C@@H]1SC[C@H]2NC(=O)N[C@@H]12	·	12.6µM*	·	·	·
Cc1ccsc1C(=O)C1CCCN(Cc2ccc(-n3cccn3)cc2)C1 (stereo not given)	-7.5%[46 µM]	-5.4%	6.31µM*	3.26µM*	?	Menin-MLL HTRF=18.3µM*
Cc1ccc(CN2CCCC(C(=O)c3sccc3C)C2)o1 (stereo not given)	·	2.4%	1.4%	·	·
O=S(=O)(O)F	·	13.2%[21.7 µM]	·	·	·
Clc1ccc2c(c1)C(c1ccccc1Cl)=NCc1nncn1-2	-3.5%	12.4%	-22.2%	·	·
CCc1nnc(NC(=O)CCc2nc(C3=CCN(C)CC3)no2)s1	-0.2%	-5.7%	?	·	·
CCOC(=O)N1CCC(NC(=O)CCc2nc(C3=CCN(C)CC3)no2)CC1	3.3%	-17.5%	10µM*	8.19µM*	3.66µM*	Menin-MLL HTRF=?
ClC(Cl)(Cl)C(Cl)(Cl)Cl	·	2.4%[21.7 µM]	·	·	·
CCCn1cc(CN2CCCC(C(=O)c3cccc(OC)c3)C2)c(C)n1 (stereo not given)	8.0%[46 µM]	2.2%	2.1%	·	·
ClC(Cl)C(Cl)Cl	·	-6.0%[21.7 µM]	·	·	·
O=C(O)CCCCC1SCC2NC(=O)NC21 (stereo not given)	?	1.78µM*	0.1µM*	0.0411µM*	0.0041µM*	Menin-MLL HTRF=0.0146µM*
CN(C)c1ccc(N(C)C)cc1	·	-8.2%[21.7 µM]	·	·	·
NNC(N)=S	·	3.5%[21.7 µM]	·	·	·
O=[N+]([O-])C(Br)Br	·	4.3%[21.7 µM]	·	·	·
